# In PubChem BioAssay AID1259412 (Laboratorio de Genomica e Expressao (LGE), UNICAMP, 2018):
# Calls of active or inactive are those of the source. No rule for the calls is given here.
# Columns and labels:
# [1] = AOX inhibitors, oxygen consumption, profiling panel (AID 1259412); conditions: AOX-dependent respiration, at 500 µM; for growth (% of control): O2 uptake, measured here: growth; for O2 uptake (% of control): measured here: O2 uptake, control condition (no AOX);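 as to growth (% of control): growth monitored over 72 h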
# [2] = test system: alternative oxidase (AOX); assay: as above; conditions: AOX-dependent respiration, at 500 µM, stronger effect = lower value
# [3] = AOX-dependent treatment condition, stronger effect = lower value
Compound,"growth (% of control) [1, 3] [%]",growth (% of control) ([1]; control condition) [%],O2 uptake (% of control) ([1]; stronger effect = lower value) [%],O2 uptake (% of control) [2]
O=C(Nc1cccc(Br)c1)c1ccccc1I,57.8,98.8,81,10.4% (active)
O=C(Nc1cccc(Cl)c1)c1cccc(F)c1,17.8,60.1,78.3,24.6% (active)
O=C(Nc1ccc(-n2ccnc2)cc1)c1cccc(Br)c1,44.9,75.3,84.4,72.6% (active)
N#Cc1cccc(C(=O)Nc2cccc(NC(=O)c3cccc(C#N)c3)c2)c1,91.4,132,107,95.1%
O=C(Nc1cccc(Cl)c1)c1cccc(I)c1,73,88.6,80.5,15.4% (active)
O=C(Nc1cccc(Cl)c1)c1cccc(Br)c1,71.8,101,85,15% (active)
O=C(NCc1ccc2c(c1)OCO2)c1cccc(I)c1,99.2,97.5,99.1,26.3% (active)
NC(=O)c1ccccc1NC(=O)c1cccc(I)c1,91.2,98.8,87.5,35.5% (active)
COc1cccc(C(=O)Nc2cccc(S(=O)(=O)c3cccc(N)c3)c2)c1,132,112,105,98.1% (inactive)
O=C(Nc1cccc(OCc2ccccc2)c1)c1ccccc1,99.7,117,90.5,38.2% (active)
O=C(Nc1ccccc1)c1cccc(F)c1,73.9,101,103,61.8% (active)
Nc1cccc(S(=O)(=O)c2cccc(NC(=O)c3cccc(Cl)c3)c2)c1,94.1,83.7,110,98.3% (inactive)
Cc1cccc(C(=O)Nc2cccc(NC(=O)c3cccc(C)c3)c2)c1,70.5,118,102,51.6% (active)
O=C(Nc1ccccc1)c1cccc(Cl)c1,92.3,91.8,94.9,22% (active)
COc1cc(NC(=O)c2cccc(Cl)c2)cc(OC)c1OC,82.2,78,97.8,81.5% (active)
CCN(CC)CCNC(=O)c1ccccc1,92.5,87.9,95.7,78.4% (active)
O=C(Nc1cccc(C(F)(F)F)c1)c1cccc(Cl)c1,37.9,93.2,93.2,15.8% (active)
O=C(Nc1cccc([N+](=O)[O-])c1)c1cccc(Cl)c1,84.5,90.6,93,22.3% (active)
O=C(Nc1ccc(N2CCOCC2)cc1)c1cccc(F)c1,94.7,90.8,104,86.3% (inactive)
O=C(NCc1ccc2c(c1)OCO2)c1cccc(F)c1,39.8,48.8,89.6,36.9% (active)

Compound,"growth (% of control) [1, 3] [%]",growth (% of control) ([1]; control condition) [%],O2 uptake (% of control) ([1]; stronger effect = lower value) [%],O2 uptake (% of control) [2]
O=C(Nc1cccc(F)c1)c1ccccc1,83,92.8,102,43.6% (active)
O=C(NCc1ccc2c(c1)OCO2)c1ccccc1,56.1,65.8,99.1,38.6% (active)
NC(=O)c1ccccc1NC(=O)c1cccc(Br)c1,97.2,80.6,80.8,36.9% (active)
O=C(Nc1cccc(I)c1)c1ccccc1,95,91,78.6,17.3% (active)
O=C(Nc1cccc(I)c1)c1cccc(I)c1,87.3,90.6,96.7,25.1% (active)
O=C(Nc1ccc(N2CCOCC2)cc1)c1cccc(I)c1,95.3,99.3,94.4,74.5% (inactive)
COc1cc(NC(=O)c2ccccc2)cc(OC)c1OC,84.6,76,95.8,61.1% (active)
O=C(Nc1cccc(F)c1)c1cccc(Br)c1,23.1,88,73.7,28.7% (active)
O=C(Nc1cccc(Br)c1)c1cccc(I)c1,103,98.1,89.6,20.2% (active)
O=C(Nc1cccc(OCc2ccccc2)c1)c1cccc(Br)c1,90.8,93.9,107,88.7% (active)
O=C(Nc1cccc(C(F)(F)F)c1)c1cccc(I)c1,49.4,83.8,82.2,17.5% (active)
O=C(Nc1cccc(F)c1)c1cccc(I)c1,64.5,86.5,76,23.7% (active)
N#Cc1cccc(C(=O)Nc2cccc(Cl)c2)c1,54.1,87.1,87.4,27.6% (active)
Cc1cccc(C(=O)Nc2ccc(N3CCOCC3)cc2)c1,91,96,96.2,84.8% (inactive)
Nc1cccc(S(=O)(=O)c2cccc(NC(=O)c3cccc(Br)c3)c2)c1,86.5,64,105,110%
COc1cccc(C(=O)Nc2cccc(I)c2)c1,78.2,80,92.5,23% (active)
O=C(Nc1cccc([N+](=O)[O-])c1)c1ccccc1,61.1,103,95.6,36% (active)
N#Cc1cccc(C(=O)Nc2cccc(C(F)(F)F)c2)c1,49.7,90.1,89.3,28.9% (active)
O=C(Nc1ccc(N2CCOCC2)cc1)c1cccc(Br)c1,76.7,92.2,100,85% (active)
